Experimental data reported in PubChem BioAssay (NCI).
The panel holds about 83,000 compounds, 20% with a hit somewhere; the sample as a whole holds those more often.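 The endpoint reported here, percent growth, reads 100 for growth as untreated, 0 for no net growth and -100 for all cells dead.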 Activity calls are given as the source filed them. Rule for the calls: active = growth percent below 10; inactive = the rest.

How the values were obtained:
Experiment in all cases: NCI-60 one-dose screen, 48 h (100 = growth as untreated, 0 = no growth, -100 = all killed)
Details in all cases: 10 µM unless noted
DU-145 prostate = system: DU-145 prostate
K-562 leukemia = system: K-562 leukemia
MALME-3M melanoma = system: MALME-3M melanoma
MDA-MB-231 breast = system: MDA-MB-231 breast
SF-268 CNS = system: SF-268 CNS
SF-295 CNS = system: SF-295 CNS
SF-539 CNS = system: SF-539 CNS
UACC-257 melanoma = system: UACC-257 melanoma
HCT-15 colon = system: HCT-15 colon
HT29 colon = system: HT29 colon
SNB-75 CNS = system: SNB-75 CNS
SNB-19 CNS = system: SNB-19 CNS
U251 CNS = system: U251 CNS
PC-3 prostate = system: PC-3 prostate
SK-MEL-5 melanoma = system: SK-MEL-5 melanoma
UACC-62 melanoma = system: UACC-62 melanoma
LOX IMVI melanoma = system: LOX IMVI melanoma
SK-MEL-28 melanoma = system: SK-MEL-28 melanoma

Measured: growth

NC(N)=Nc1ccc(Oc2cccc(NC(N)=Nc3ccc(I)cc3F)c2)cn1
inactive: DU-145 prostate 88.3% | K-562 leukemia 46.1% | MALME-3M melanoma 75.5% | MDA-MB-231 breast 62.8% | SF-268 CNS 36.3% | SF-295 CNS 47.3% | SF-539 CNS 60.3% | UACC-257 melanoma 75.6% | HCT-15 colon 87.4% | HT29 colon 31.8% | SNB-75 CNS 77.5% | SNB-19 CNS 26.3% | U251 CNS 46.1% | PC-3 prostate 28.1% | SK-MEL-5 melanoma 48.8% | UACC-62 melanoma 63% | LOX IMVI melanoma 12.8% | SK-MEL-28 melanoma 71.9%

COc1ccc2c(c1)Oc1nc(N)c(C#N)c(N)c1C2Sc1ccc(C)cc1 (centres undefined)
active: DU-145 prostate -50% | K-562 leukemia 4.37% | MALME-3M melanoma -57% | MDA-MB-231 breast -77.1% | SF-539 CNS -34% | UACC-257 melanoma 9.55% | HCT-15 colon -82.5% | HT29 colon -26.8% | SNB-19 CNS 7.65% | U251 CNS 0.124% | PC-3 prostate -43.8% | SK-MEL-5 melanoma -25.1% | UACC-62 melanoma 9.86% | LOX IMVI melanoma -98.4% | SK-MEL-28 melanoma -25.9%
inactive: SF-268 CNS 50% | SF-295 CNS 92.9% | SNB-75 CNS 88.7%

CCCCCc1ccc(S(=O)(=O)Nc2cccc(-c3csc(NC(=O)CN4CCN(CCO)CC4)n3)c2)cc1
inactive: DU-145 prostate 86.5% | K-562 leukemia 19.6% | MALME-3M melanoma 32.3% | MDA-MB-231 breast 76.7% | SF-268 CNS 76.8% | SF-295 CNS 77% | SF-539 CNS 83.6% | UACC-257 melanoma 85.4% | HCT-15 colon 51.3% | HT29 colon 35.6% | SNB-75 CNS 88% | SNB-19 CNS 82.6% | U251 CNS 55.4% | PC-3 prostate 64.1% | SK-MEL-5 melanoma 51.7% | UACC-62 melanoma 90% | SK-MEL-28 melanoma 79.4%
active: LOX IMVI melanoma -45.9%

O=C(NNc1nc2cc(F)cc(F)c2n2cccc12)c1cnccn1
inactive: DU-145 prostate 22.4% | K-562 leukemia 14.3% | MALME-3M melanoma 23.1% | MDA-MB-231 breast 33.4% | SF-268 CNS 21.9% | SF-295 CNS 10.9% | HCT-15 colon 24.8% | HT29 colon 26.2% | SNB-75 CNS 49.2% | SNB-19 CNS 25% | U251 CNS 16.2% | PC-3 prostate 24.1% | SK-MEL-5 melanoma 14.2% | SK-MEL-28 melanoma 25.8%
active: SF-539 CNS 7.61% | UACC-257 melanoma 3.96% | UACC-62 melanoma 5.21% | LOX IMVI melanoma 5.06%

O=C(NNc1nc2cc(F)ccc2n2c(CN3CCCC3)ccc12)c1cnccn1
inactive: DU-145 prostate 17.2% | K-562 leukemia 11.1% | MALME-3M melanoma 37.4% | MDA-MB-231 breast 31.4% | SF-268 CNS 22.1% | HCT-15 colon 23% | HT29 colon 24% | SNB-75 CNS 65% | SNB-19 CNS 25.2% | U251 CNS 19.8% | PC-3 prostate 21.4% | SK-MEL-5 melanoma 22.3% | UACC-62 melanoma 17.9% | SK-MEL-28 melanoma 30.8%
active: SF-295 CNS 6.2% | SF-539 CNS 1.5% | UACC-257 melanoma 0.872% | LOX IMVI melanoma 3.56%

N#Cc1cccc(CN2CCC3=C(C2)C(=O)N(Cc2ccc(Cl)cc2)C2=NCCN23)c1
active: SF-295 CNS 8.53%
inactive: DU-145 prostate 28.5% | K-562 leukemia 23.3% | MALME-3M melanoma 50.4% | MDA-MB-231 breast 31.7% | SF-268 CNS 36% | SF-539 CNS 41.7% | UACC-257 melanoma 10.7% | HCT-15 colon 17.3% | HT29 colon 30.8% | SNB-75 CNS 60.9% | SNB-19 CNS 23.7% | U251 CNS 23.3% | PC-3 prostate 24.1% | SK-MEL-5 melanoma 13.1% | UACC-62 melanoma 29.9% | LOX IMVI melanoma 47.5% | SK-MEL-28 melanoma 48.3%

O=C(NNc1nc2cc(F)c(F)cc2n2c(CN3CC4CNCC4C3)ccc12)c1ncccn1 (centres undefined)
inactive: DU-145 prostate 24% | MALME-3M melanoma 10.3% | MDA-MB-231 breast 38.7% | SF-268 CNS 19.7% | HCT-15 colon 19.8% | HT29 colon 23.5% | SNB-75 CNS 52.1% | SNB-19 CNS 29.9% | U251 CNS 17.3% | PC-3 prostate 17.6% | SK-MEL-28 melanoma 29.3%
active: K-562 leukemia 9.16% | SF-295 CNS -14.5% | SF-539 CNS 6.72% | UACC-257 melanoma 8.25% | SK-MEL-5 melanoma -33.8% | UACC-62 melanoma -20.1% | LOX IMVI melanoma 1.73%

CCC1=Cc2cc(OC)ccc2OC12C=Cc1cc(OC)ccc1O2 (centres undefined)
inactive: DU-145 prostate 19.9% | K-562 leukemia 12.6% | MALME-3M melanoma 58.4% | MDA-MB-231 breast 34.9% | SF-268 CNS 39.2% | SF-295 CNS 15.7% | UACC-257 melanoma 79.6% | HCT-15 colon 14.7% | SNB-75 CNS 24.5% | SNB-19 CNS 20.8% | U251 CNS 28.7% | PC-3 prostate 31.6% | SK-MEL-5 melanoma 16.8% | SK-MEL-28 melanoma 56.6%
active: SF-539 CNS -23.7% | HT29 colon -9.52% | UACC-62 melanoma 4.11% | LOX IMVI melanoma -5.73%
